According to PubChem BioAssay AID504427 (National Center for Advancing Translational Sciences (NCATS), 2011):
This is one part of the list. Activity calls are given as the source filed them.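 How the source made its calls: active means compound that inhibits Clk2 kinase in the dose series, with an IC50 potency reported; inactive means no inhibition seen.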

What follows are compounds tested against Dual specificity protein kinase CLK2 (Homo sapiens) (UniProt P49760) (assay: Kinase Inhibition Study on Inhibitors of CDC-like Kinase 2 (Reaction Biology data)). Conditions: Reaction Biology kinase assay, 10 uM ATP.
From the text: NIH Molecular Libraries Probe Production Centers Network [MLPCN] NIH Chemical Genomics Center [NCGC] MLPCN Grant: 1R03MH084827-01 Assay Submitter (PI): Tom Misteli NCGC Assay Overview: Alternative splicing of pre-mRNAs plays a major role in the regulation of eukaryotic gene expression. Alternative splicing is now thought to be one of the primary reasons for the complexity of higher organisms leading to an average of three protein isoforms per gene. Aberrant splicing can lead to a number of diseases and is known to play a role in rare genetic diseases such as progeria syndrome. Hutchinson-Gilford Progeria Syndrome (HGPS) is a pediatric premature aging disease caused by a spontaneous mutation in the lamin A/C (LMNA) gene due to a single point mutation in the lamin A gene effecting 1 in 4 million people. To identify both specific splicing modulators of the lamin A gene as well as general splicing modulators, a cell-based HTS assay was developed using a minigene reporter system (AIDs, 1459 & 1487). […] This AID summarizes the characterization of lead compounds in Clk2.
All kinase reactions were performed using 10 uM ATP in the assay. 100% activity was taken from kinase reactions with DMSO alone (the vehicle used for compound stock solutions).

Dual specificity protein kinase CLK2 (Homo sapiens), sequence (P49760 whole entry, looked up, canonical isoform): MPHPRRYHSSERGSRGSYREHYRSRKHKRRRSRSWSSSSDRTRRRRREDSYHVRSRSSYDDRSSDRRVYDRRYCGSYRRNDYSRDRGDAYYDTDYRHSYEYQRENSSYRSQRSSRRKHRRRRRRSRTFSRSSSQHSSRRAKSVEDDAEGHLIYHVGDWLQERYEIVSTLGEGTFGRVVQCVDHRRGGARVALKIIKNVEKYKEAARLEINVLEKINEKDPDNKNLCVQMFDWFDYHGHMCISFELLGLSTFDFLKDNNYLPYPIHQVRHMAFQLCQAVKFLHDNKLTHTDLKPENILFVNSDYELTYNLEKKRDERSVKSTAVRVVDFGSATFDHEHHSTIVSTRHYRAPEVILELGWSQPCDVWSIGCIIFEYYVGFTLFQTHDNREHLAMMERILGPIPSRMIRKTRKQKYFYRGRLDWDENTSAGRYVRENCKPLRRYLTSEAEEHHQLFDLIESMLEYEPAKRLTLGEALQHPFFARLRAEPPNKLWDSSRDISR

Potency, active:
c1coc(CCNc2ncnc3ccc(-c4ccc5c(c4)OCO5)cc23)c1 0.801 µM
CN(Cc1cncn1C)c1ncnc2ccc(-c3ccc4c(c3)OCO4)cc12 15 µM
CC(Nc1ncnc2ccc(-c3ccc4c(c3)OCO4)cc12)c1ccco1 (centres undefined) 8.37 µM
c1nc(N2CCOCC2)c2cc(-c3ccc4c(c3)OCO4)ccc2n1 1.67 µM
